From PubChem BioAssay (NCATS)
Results filed as inconclusive are left out. Active and inactive are the calls of the source. Calls follow the shape of the full dose curve.

Columns and labels:
[1] = Primary qHTS for inhibitors of SARS-S pseudo-typed particle cell entry (AID 1479145); also: nearly all actives have a fitted effect of over 45% in size
[2] = Primary qHTS for Huh7 cytotoxicity: counterscreen for inhibitors of MERS-S pseudotyped particle cell entry (AID 1479147)
[3] = Primary qHTS for inhibitors of MERS-S pseudo-typed particle cell entry (AID 1479149); also: nearly all actives have a fitted effect of over 60% in size
[4] = Primary qHTS for Vero E6 cytotoxicity: counterscreen for inhibitors of SARS-S pseudo-typed particle cell entry (AID 1479150)

Measured: Potency

O=C(O)C(S)C(S)C(=O)O (stereo not drawn)
inactive: [1] | [2] | [3] | [4]

CC1(C)O[C@@H]2C[C@H]3[C@@H]4C[C@H](F)C5=CC(=O)C=C[C@]5(C)[C@@]4(F)[C@@H](O)C[C@]3(C)[C@]2(C(=O)CO)O1
inactive: [1] | [2] | [3] | [4]

Cc1ccc(C(=O)c2ccc(CC(=O)O)n2C)cc1
inactive: [1] | [2] | [3] | [4]

CCCCCC=CCC=CCCCCCCCC(=O)OCC
inactive: [1] | [2] | [3] | [4]

O=C(O)CSCC(=O)NC1CCSC1=O (stereo not drawn)
inactive: [1] | [2] | [3] | [4]

CCCc1c2oc(C(=O)O)cc(=O)c2cc2c(=O)cc(C(=O)O)n(CC)c12
inactive: [1] | [2] | [3] | [4]

NC(=O)NC1N=C([O][Al])NC1=O (stereo not drawn)
inactive: [1] | [2] | [3] | [4]

CC(=O)O[C@@H]1CC2C3CCc4cc(OC(=O)c5ccccc5)ccc4C3CCC2(C)[C@H]1OC(C)=O (stereo partly drawn)
inactive: [1] | [2] | [3] | [4]

CC(=O)OCC(=O)[C@@]1(O)[C@H](OC(C)=O)C[C@H]2[C@@H]3CCC4=CC(=O)C=C[C@]4(C)[C@@]3(F)[C@@H](O)C[C@@]21C
inactive: [1] | [2] | [3] | [4]

CC(=O)O[C@@H]1C(=O)O[C@@H]2[C@H]1OC(=O)[C@@H]2OC(C)=O
inactive: [1] | [2] | [3] | [4]

CC(=O)CC(c1ccccc1)c1c(O)c2ccccc2oc1=O (stereo not drawn)
inactive: [1] | [2] | [3] | [4]

C[C@]12C=CC(=O)C=C1CC[C@@H]1[C@@H]2C(=O)C[C@@]2(C)[C@H]1CC[C@]2(O)C(=O)CO
inactive: [1] | [2] | [3] | [4]
